According to ChEMBL document CHEMBL4513146, “CO-ADD screening of Karazin Kharkiv National University (Ukraine) compounds”:
Measured potencies and affinities stand elsewhere.

Key:
Klebsiella pneumoniae = conditions: Concentration 32 ug.mL-1;; ASSAY_TEST Inhibition of Bacterial Growth; detection method Absorption (OD600); MEDIA CAMHB; plate type 384well; NBS; CORNING #3640; time 18 hr
Candida albicans = conditions: Concentration 32 ug.mL-1; ASSAY_TEST Inhibition of Fungal Growth; detection method Absorption (OD530)
Cryptococcus neoformans = conditions: Concentration 32 ug.mL-1; ASSAY_TEST Inhibition of Fungal Growth; detection method Resazurin; Absorption (OD600-OD570); plate type 384well; NBS; CORNING #3640

SMILES: COC(=O)c1ccc(CN(c2cccc(F)c2)S(=O)(=O)c2ccc3nncn3c2)o1
- Inhibition (Klebsiella pneumoniae): 8.3%
- Inhibition (Candida albicans): 2.51%
- Inhibition (Cryptococcus neoformans): -7.35%

SMILES: COc1ccc(-c2cc3c4nnc(CCC(=O)NCCc5ccccc5)n4ccn3n2)cc1
- Inhibition (Klebsiella pneumoniae): 3.81%
- Inhibition (Candida albicans): 3.45%
- Inhibition (Cryptococcus neoformans): -16.37%

SMILES: Cc1cc(C)cc(NC(=O)Cn2nc3ccc(-c4ccc(C)c(C)c4)nn3c2=O)c1
- Inhibition (Klebsiella pneumoniae): 5.54%
- Inhibition (Candida albicans): 21.88%
- Inhibition (Cryptococcus neoformans): -18.49%

SMILES: O=C(CSc1nnc2c3cc(-c4ccccc4)nn3ccn12)Nc1cccc(Br)c1
- Inhibition (Klebsiella pneumoniae): 14.04%
- Inhibition (Candida albicans): 3.21%
- Inhibition (Cryptococcus neoformans): -28.34%

SMILES: Cc1ccc(C)c(Cn2nc3n(CCC(C)C)c(=O)c4sccc4n3c2=O)c1
- Inhibition (Klebsiella pneumoniae): 11.36%
- Inhibition (Candida albicans): 0.71%
- Inhibition (Cryptococcus neoformans): -24.6%

SMILES: Cc1nnc2c(=O)n(CC(=O)Nc3ccccc3Cl)c3ccccc3n12
- Inhibition (Klebsiella pneumoniae): 0.78%
- Inhibition (Candida albicans): 1.36%
- Inhibition (Cryptococcus neoformans): -5.67%

SMILES: Cc1ccc(Cl)cc1NC(=O)Cn1nc2c(N3CCOCC3)nc3ccccc3n2c1=O
- Inhibition (Klebsiella pneumoniae): 0.47%
- Inhibition (Candida albicans): 3.17%
- Inhibition (Cryptococcus neoformans): -17.81%

SMILES: CCc1cccc(NC(=O)Cn2nc3ccc(SC(C)(C)C)nn3c2=O)c1
- Inhibition (Klebsiella pneumoniae): 16.66%
- Inhibition (Candida albicans): 3.39%
- Inhibition (Cryptococcus neoformans): -23.79%

SMILES: Cc1ccc(NC(=O)Cn2nc3c(Oc4ccccc4)nccn3c2=O)c(Br)c1
- Inhibition (Klebsiella pneumoniae): -5.15%
- Inhibition (Candida albicans): 0.27%
- Inhibition (Cryptococcus neoformans): -6.15%

SMILES: COc1ccc(CNC(=O)Cn2nc3c(SC4CCCCC4)nccn3c2=O)cc1
- Inhibition (Klebsiella pneumoniae): 14.45%
- Inhibition (Candida albicans): 17.79%
- Inhibition (Cryptococcus neoformans): -15.36%

SMILES: CC1CC(C)CN(c2nccn3c(=O)n(CC(=O)Nc4cccc(C(F)(F)F)c4)nc23)C1 (centres undefined)
- Inhibition (Klebsiella pneumoniae): 12.34%
- Inhibition (Candida albicans): 1.5%
- Inhibition (Cryptococcus neoformans): -9.37%

SMILES: COc1cccc(CN(c2ccc(F)c(F)c2)S(=O)(=O)c2ccc3nncn3c2)c1
- Inhibition (Klebsiella pneumoniae): 0.45%
- Inhibition (Candida albicans): 4.56%
- Inhibition (Cryptococcus neoformans): -8.9%

SMILES: Cc1cccc(C)c1NC(=O)Cn1nc2c(Sc3ccccc3)nccn2c1=O
- Inhibition (Klebsiella pneumoniae): -1.09%
- Inhibition (Candida albicans): 0.55%
- Inhibition (Cryptococcus neoformans): -9.17%

SMILES: CCc1nnc2c(S(=O)(=O)N(Cc3cccc(F)c3)c3cccc(C)c3)cccn12
- Inhibition (Klebsiella pneumoniae): 4.33%
- Inhibition (Candida albicans): 0.97%
- Inhibition (Cryptococcus neoformans): -1.17%

SMILES: Cc1ccc(Sc2nccn3c(=O)n(CC(=O)Nc4ccccc4Br)nc23)c(C)c1
- Inhibition (Klebsiella pneumoniae): 1.33%
- Inhibition (Candida albicans): 1.01%
- Inhibition (Cryptococcus neoformans): -20.06%

SMILES: O=C(CSc1nnc2c(=O)n(-c3ccc(F)c(F)c3)ccn12)c1cccc(Cl)c1
- Inhibition (Klebsiella pneumoniae): 12.31%
- Inhibition (Candida albicans): 1.86%
- Inhibition (Cryptococcus neoformans): -8.13%

SMILES: COc1cc(NC(=O)CSc2nnc3c(=O)n(-c4ccc(C)c(C)c4)ccn23)cc(OC)c1
- Inhibition (Klebsiella pneumoniae): 2.77%
- Inhibition (Candida albicans): 1.66%
- Inhibition (Cryptococcus neoformans): -9.37%

SMILES: CC(C)c1nnc2c(SCC(=O)Nc3ccccc3Br)nc3ccccc3n12
- Inhibition (Klebsiella pneumoniae): 12.82%
- Inhibition (Candida albicans): 4.2%
- Inhibition (Cryptococcus neoformans): -6.3%

SMILES: COC(=O)c1ccccc1NC(=O)Cn1nc2c3sc(N4CCCC4)nc3ncn2c1=O
- Inhibition (Klebsiella pneumoniae): 7.53%
- Inhibition (Candida albicans): 3.62%
- Inhibition (Cryptococcus neoformans): -7.62%

SMILES: CCOC(=O)c1cccc(NC(=O)Cn2nc3c4cc(-c5ccc(C)c(C)c5)nn4ccn3c2=O)c1
- Inhibition (Klebsiella pneumoniae): -4.81%
- Inhibition (Candida albicans): 21.87%
- Inhibition (Cryptococcus neoformans): -17.02%

SMILES: CC1CCCN(c2nccn3c(=O)n(CC(=O)Nc4ccc(F)cc4F)nc23)C1 (centres undefined)
- Inhibition (Klebsiella pneumoniae): -1.65%
- Inhibition (Candida albicans): 1.98%
- Inhibition (Cryptococcus neoformans): -8.2%

SMILES: O=C(CCc1nnc2c(N3CCCCC3)nc3ccccc3n12)NCc1ccc(Br)cc1
- Inhibition (Klebsiella pneumoniae): 7.61%
- Inhibition (Candida albicans): 2.54%
- Inhibition (Cryptococcus neoformans): -23.12%

SMILES: CCOC(=O)N1CCN(C(=O)CCc2nnc3c4cc(-c5ccccc5)nn4ccn23)CC1
- Inhibition (Klebsiella pneumoniae): 14.35%
- Inhibition (Candida albicans): 1.03%
- Inhibition (Cryptococcus neoformans): -14.62%

SMILES: O=c1n(Cc2ccc(Cl)cc2)nc2ccc(-c3ccccc3)nn12
- Inhibition (Klebsiella pneumoniae): 18.04%
- Inhibition (Candida albicans): 2.75%
- Inhibition (Cryptococcus neoformans): -18.7%

SMILES: Cc1ccc(-c2ccc3nn(Cc4ccc(Cl)cc4)c(=O)n3n2)cc1C
- Inhibition (Klebsiella pneumoniae): 5.62%
- Inhibition (Candida albicans): 5.2%
- Inhibition (Cryptococcus neoformans): -10.05%

SMILES: Cc1ccc(C)c(NC(=O)Cn2nc3c(N4CCCC(C)C4)nccn3c2=O)c1 (centres undefined)
- Inhibition (Klebsiella pneumoniae): 3.52%
- Inhibition (Candida albicans): 2.37%
- Inhibition (Cryptococcus neoformans): -8.1%

SMILES: CCCCOc1ccc(-c2cc3c4nnc(SCC(=O)N(CC)c5ccccc5)n4ccn3n2)cc1
- Inhibition (Klebsiella pneumoniae): 16.4%
- Inhibition (Candida albicans): 5.05%
- Inhibition (Cryptococcus neoformans): -16.28%

SMILES: O=C(CCc1nnc2c(N3CCCCC3)nc3ccccc3n12)NCc1ccc(Cl)cc1
- Inhibition (Klebsiella pneumoniae): 14.26%
- Inhibition (Candida albicans): 2.29%
- Inhibition (Cryptococcus neoformans): -23.16%
